Measurements published in ChEMBL document CHEMBL1961873, “Compounds: GSK PKIS; Assays: Nanosyn kinase panel” (2012).

Assays:
[1] = molecular target: Mitogen-activated protein kinase 3 (Homo sapiens) (UniProt P27361); conditions: at 1 µM;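 note: values are mean percent inhibition of MAPK3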
[2] = molecular target: SRSF protein kinase 3 (Homo sapiens) (UniProt Q9UPE1); conditions: at 0.1 µM
[3] = molecular target: SRSF protein kinase 3 (Homo sapiens) (UniProt Q9UPE1); conditions: at 1 µM
[4] = molecular target: Mitogen-activated protein kinase 14 (Homo sapiens) (UniProt Q16539); conditions: at 0.1 µM
Mitogen-activated protein kinase 14 (Homo sapiens), sequence (Q16539 whole entry): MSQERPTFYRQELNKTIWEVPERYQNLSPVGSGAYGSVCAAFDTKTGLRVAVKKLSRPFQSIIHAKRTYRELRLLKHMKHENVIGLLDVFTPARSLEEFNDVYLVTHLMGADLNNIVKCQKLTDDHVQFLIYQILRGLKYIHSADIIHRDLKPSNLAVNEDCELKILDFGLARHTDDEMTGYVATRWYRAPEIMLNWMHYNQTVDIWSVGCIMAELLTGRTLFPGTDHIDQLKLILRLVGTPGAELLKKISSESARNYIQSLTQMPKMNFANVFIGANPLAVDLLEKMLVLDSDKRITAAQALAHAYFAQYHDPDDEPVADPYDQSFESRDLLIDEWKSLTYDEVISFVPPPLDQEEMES

[5] = molecular target: Mitogen-activated protein kinase 14 (Homo sapiens) (UniProt Q16539); conditions: at 1 µM
[6] = molecular target: Mitogen-activated protein kinase 11 (Homo sapiens) (UniProt Q15759); conditions: at 0.1 µM
Mitogen-activated protein kinase 11 (Homo sapiens), sequence (Q15759 whole entry): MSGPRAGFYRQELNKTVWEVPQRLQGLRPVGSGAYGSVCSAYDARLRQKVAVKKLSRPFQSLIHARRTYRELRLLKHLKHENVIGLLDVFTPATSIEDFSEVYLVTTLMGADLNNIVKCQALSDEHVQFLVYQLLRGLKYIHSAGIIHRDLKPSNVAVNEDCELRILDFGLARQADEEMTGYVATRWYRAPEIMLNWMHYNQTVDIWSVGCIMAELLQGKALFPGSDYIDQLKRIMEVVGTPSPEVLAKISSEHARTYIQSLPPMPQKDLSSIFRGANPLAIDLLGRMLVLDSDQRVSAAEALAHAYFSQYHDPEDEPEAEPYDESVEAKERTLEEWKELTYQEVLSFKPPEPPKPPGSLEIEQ

[7] = molecular target: Mitogen-activated protein kinase 11 (Homo sapiens) (UniProt Q15759); conditions: at 1 µM
[8] = molecular target: T1, Mitogen-activated protein kinase 13 (Homo sapiens) (UniProt O15264); conditions: at 0.1 µM
T1 sequence (whole entry): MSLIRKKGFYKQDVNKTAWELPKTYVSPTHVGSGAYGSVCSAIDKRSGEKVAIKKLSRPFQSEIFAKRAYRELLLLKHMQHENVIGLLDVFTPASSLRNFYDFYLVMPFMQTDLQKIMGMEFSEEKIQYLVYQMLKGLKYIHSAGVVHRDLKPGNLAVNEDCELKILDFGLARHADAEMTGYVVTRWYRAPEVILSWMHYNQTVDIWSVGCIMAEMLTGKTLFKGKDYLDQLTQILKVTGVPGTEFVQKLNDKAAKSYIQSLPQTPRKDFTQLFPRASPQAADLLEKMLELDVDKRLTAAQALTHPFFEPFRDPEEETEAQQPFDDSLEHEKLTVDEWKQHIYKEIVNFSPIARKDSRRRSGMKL

[9] = molecular target: T1, Mitogen-activated protein kinase 13 (Homo sapiens); conditions: at 1 µM
[10] = molecular target: T2, Mitogen-activated protein kinase 12 (Homo sapiens) (UniProt P53778); conditions: at 0.1 µM
T2 sequence (whole entry): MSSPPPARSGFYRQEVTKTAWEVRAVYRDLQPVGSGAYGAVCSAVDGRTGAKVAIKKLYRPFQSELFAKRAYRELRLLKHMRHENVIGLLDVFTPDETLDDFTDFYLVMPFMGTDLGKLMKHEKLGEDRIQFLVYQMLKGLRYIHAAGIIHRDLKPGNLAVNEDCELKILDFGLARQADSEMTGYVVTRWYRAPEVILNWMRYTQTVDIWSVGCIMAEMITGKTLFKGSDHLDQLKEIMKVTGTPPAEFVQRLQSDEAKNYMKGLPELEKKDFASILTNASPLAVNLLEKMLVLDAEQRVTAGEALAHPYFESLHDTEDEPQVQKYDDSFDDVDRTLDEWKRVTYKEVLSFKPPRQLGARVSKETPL

SRSF protein kinase 3 (Homo sapiens), sequence (Q9UPE1 whole entry): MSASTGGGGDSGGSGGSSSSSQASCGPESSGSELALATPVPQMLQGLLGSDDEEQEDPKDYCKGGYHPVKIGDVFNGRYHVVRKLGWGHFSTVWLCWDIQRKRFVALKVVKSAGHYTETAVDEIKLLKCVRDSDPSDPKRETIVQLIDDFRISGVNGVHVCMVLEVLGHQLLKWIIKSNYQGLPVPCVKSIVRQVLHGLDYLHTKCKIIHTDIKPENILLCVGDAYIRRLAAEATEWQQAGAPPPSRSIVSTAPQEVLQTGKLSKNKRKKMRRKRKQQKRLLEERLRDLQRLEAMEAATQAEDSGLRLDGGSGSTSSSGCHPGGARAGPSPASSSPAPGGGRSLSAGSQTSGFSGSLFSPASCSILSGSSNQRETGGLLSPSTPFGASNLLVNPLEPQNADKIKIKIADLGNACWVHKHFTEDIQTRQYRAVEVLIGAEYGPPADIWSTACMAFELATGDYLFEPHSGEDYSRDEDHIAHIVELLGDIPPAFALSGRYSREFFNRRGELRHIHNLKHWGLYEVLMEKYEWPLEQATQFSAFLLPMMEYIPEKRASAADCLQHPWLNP
Mitogen-activated protein kinase 3 (Homo sapiens), sequence (P27361 whole entry): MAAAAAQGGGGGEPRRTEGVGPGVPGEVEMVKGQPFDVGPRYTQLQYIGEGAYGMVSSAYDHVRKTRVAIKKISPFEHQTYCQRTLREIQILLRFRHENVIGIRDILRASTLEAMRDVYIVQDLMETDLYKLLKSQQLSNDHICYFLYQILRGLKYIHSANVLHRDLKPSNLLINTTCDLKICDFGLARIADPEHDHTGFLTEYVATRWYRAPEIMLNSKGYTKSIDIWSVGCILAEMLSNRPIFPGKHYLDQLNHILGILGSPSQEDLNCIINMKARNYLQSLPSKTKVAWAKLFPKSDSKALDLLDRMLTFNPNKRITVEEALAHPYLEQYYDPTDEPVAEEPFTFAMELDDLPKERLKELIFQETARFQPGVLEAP

| Structure (SMILES) | inhibition [1] | inhibition [2] | inhibition [3] | inhibition [4] | inhibition [5] | inhibition [6] | inhibition [7] | inhibition [8] | inhibition [9] | inhibition [10] |
| --- | --- | --- | --- | --- | --- | --- | --- | --- | --- | --- |
| NS(=O)(=O)c1ccc(-c2ccc3c(NC(=O)C4CC4)n[nH]c3c2)cc1 | 1.36% | 0.31% | -1.45% | 7.62% | 5.94% | 2.34% | -1.13% | 3.91% | 5.02% | 0.67% |
| COc1cc2c(cc1Nc1nc(Nc3ccsc3C(N)=O)c3cc[nH]c3n1)N(C(=O)CN(C)C)CCC2 | 1.75% | -1.49% | -0.38% |  |  | 2.67% | 6.9% | 1.18% | 0.18% | 2.28% |
| Cc1cc(-c2ccco2)cc(C)c1/C=C/c1cncc(-c2nn[nH]n2)c1 | 1.84% | -1.41% | -1.53% | 1.46% | 1.43% | 3.14% | 3.31% | 0.77% | -1.04% | 0.9% |
| CCn1c(-c2nonc2N)nc2c(C#CCN)ncc(OCCCN)c21 | -0.18% | -0.3% | 3.44% | 2.31% | -5.03% | -2.25% | 0.63% | 2.51% | -4.32% | -2.6% |
| COc1cc(C=NNc2ncnc3c2cnn3Cc2ccccc2)ccc1O | -1.19% | -1.86% | -0.84% | -2.19% | -2.5% | -3.2% | -2.27% | -0.79% | -6.14% | -2.53% |
| CCn1c(-c2nonc2N)nc2c(C#CC(C)(C)O)nc(O[C@@H](CN)c3ccccc3)cc21 | 0.99% | -2% | -2.07% | 1.44% | 1.33% | -1.84% | 2.96% | 1.2% | 0.11% | 1.29% |
| NC(=O)c1sc(-n2cnc3cc(C(F)(F)F)ccc32)cc1OCc1ccccc1Br | 0.48% | -3.47% | 0.48% | 1.34% | 4.04% | 4.23% | 4.66% | 0.44% | -0.68% | 1.27% |
| Fc1ccc(-c2ncn(C3CCNCC3)c2-c2ccnc(Oc3ccccc3)n2)cc1 | 3.04% | -3.7% | -2.18% |  |  |  |  |  |  |  |
| COc1cccc(COc2cc(-n3cnc4ccccc43)sc2C(N)=O)c1 | 3% | -1.99% | -1.01% | 1.67% | 8.88% | 1.92% | 4.36% | -0.06% | -2.46% | -0.12% |
| CCn1c(-c2nonc2N)nc2c(C#CC(C)(C)O)ncc(OC[C@@H]3CCCN3)c21 | 2.32% | -2.22% | -4.41% | 0.34% | 0.75% | 1.96% | 1.41% | 0.68% | -1.56% | 0.36% |
| COc1cccc(-n2ncc3c(N/N=C/c4ccncc4)ncnc32)c1 | 7.65% | -0.94% | 1.8% | 9.43% | 16.4% | 4.02% | 10.8% | 7.88% | 43.3% | 5.45% |
| NS(=O)(=O)c1ccc(N/C=C2\C(=O)Nc3ccc4ncsc4c32)cc1 | 15.3% | -1.67% | 0.72% | 18.6% | 23.4% | 4.61% | 15% | 4.52% | 4.84% | 2.86% |
| CCn1c(-c2nonc2N)nc2c(C#CC(C)(C)O)ncc(OCC3CCNCC3)c21 | 6.52% | -0.11% | 3.41% | -0.04% | 5.69% | 3.7% | 4.04% | 1.99% | 2.26% | 1.19% |
| Nc1nonc1-c1nc2cnccc2n1C1CCCCC1 | 2.55% | -1.48% | -1.01% | -0.43% | -3.77% | -1.77% | 0.28% | -3.11% | 1.87% | -0.65% |
